Data published in PubChem BioAssay (EPA / NIEHS).
Records with an inconclusive call do not appear. The source made the active and inactive calls. Rule for the calls, unless noted: active = hit-call score of the fitted dose curve at least 0.9, where 1 is the maximum; inactive = score below 0.9.

Key:
[1] = ATG_DR4_LXR_CIS: Attagene CIS-FACTORIAL HepG2 Assay for human Liver X Receptor (LXR), DR4 submotif (AID 2282929); settings: HepG2 Attagene DR4 cis-reporter, mRNA transcription; actives raise or lower the signal
How it was run: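 Measures endogenous transcription factor activity via a DR4-driven reporter transcript in human HepG2 cells. Compounds incubated 24 h; mRNA quantified by RT-PCR and capillary electrophoresis, analysed as gain or loss of signal versus DMSO.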

[2] = ATG_AP_1_CIS: Attagene CIS-FACTORIAL HepG2 Assay for human Activator Protein 1 (AP-1) (AID 2282931); settings: HepG2 Attagene cis-factorial AP-1 reporter mRNA; actives raise or lower the signal
How it was run: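 Bidirectional concentration-response fitting against DMSO controls. Underlying signal: reporter mRNA from cis-promoter constructs in transiently transfected HepG2, measured after 24 h by RT-PCR and capillary electrophoresis.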

[3] = biological target: Hepatocyte nuclear factor 3-beta (Homo sapiens) (UniProt Q9Y261); experiment: ATG_FoxA2_CIS: Attagene CIS-FACTORIAL HepG2 Assay for human Forkhead box A2 (FOXA2) (AID 2282942); settings: HepG2 cis-reporter transcription factor activity, 24 h; actives raise or lower the signal
How it was run: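 In transiently transfected human HepG2 cells, promoter-driven reporter mRNA levels after 24 h chemical exposure are determined via RT-PCR with capillary electrophoresis. DMSO serves as baseline for bidirectional fitting.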

[4] = biological target: Hypoxia-inducible factor 1-alpha (Homo sapiens) (UniProt Q16665); experiment: ATG_HIF1a_CIS: Attagene CIS-FACTORIAL HepG2 Assay for human Hypoxia Inducible Factor 1 (HIF1A) (AID 2282951); settings: HepG2 Attagene cis-factorial HIF1a reporter transcription; actives raise or lower the signal
How it was run: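 In this multiplexed cell assay, HepG2 cells bearing transfected cis reporters are dosed for 24 h and reporter mRNA is read by RT-PCR plus capillary electrophoresis; signal increases and decreases are both scored against DMSO.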

[5] = biological target: Heat shock factor protein 1 (Homo sapiens) (UniProt Q00613); experiment: ATG_HSE_CIS: Attagene CIS-FACTORIAL HepG2 Assay for human Heat Shock Transcription Factor 1 (HSE) (AID 2282953); settings: HepG2 HSE cis-reporter, Attagene RNA transcription; actives raise or lower the signal
How it was run: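 Endogenous transcription factor activity in transiently transfected HepG2, read as reporter mRNA by RT-PCR with fluorescent capillary electrophoresis after 24 h. Gain or loss of signal fitted versus DMSO baseline.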

[6] = ATG_RORE_CIS: Attagene CIS-FACTORIAL HepG2 Assay for human RAR-related Orphan Receptor Element (RORE) (AID 2282959); settings: HepG2 Attagene cis-factorial RORE reporter, mRNA; actives raise or lower the signal
How it was run: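 Fluorescence intensity of reporter-specific cDNA fragments, separated by capillary electrophoresis, gives the signal. Source: HepG2 liver cells transiently transfected with cis-element reporters and exposed 24 h; DMSO-normalized bidirectional fit.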

[7] = biological target: Signal transducer and activator of transcription 3 (Homo sapiens) (UniProt P40763); experiment: ATG_STAT3_CIS: Attagene CIS-FACTORIAL HepG2 Assay for human Signal Transducer and Activator of Transcription 3 (STAT3) (AID 2282963); settings: HepG2, Attagene cis-factorial STAT3 reporter transcription; actives raise or lower the signal
How it was run: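 HepG2, MRTU-transfected, 24 h dosing. RNA → RT → PCR → FAM label → HpaI → CE. Bidirectional fit vs DMSO.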

[8] = ATG_TCF_b_cat_CIS: Attagene CIS-FACTORIAL HepG2 Assay for human T-Cell-Factor with beta-catenin (TCF/b-cat) (AID 2282965); settings: HepG2 TCF/beta-catenin cis-reporter transcription, actives raise or lower the signal
How it was run: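 In this cis-format system, transfected HepG2 cells report endogenous transcription factor activity. Readout after 24 h exposure is reporter transcript abundance from RT-PCR and capillary electrophoresis, analysed for gain or loss of signal versus DMSO.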

[9] = ATG_TAL_CIS: Attagene CIS-FACTORIAL HepG2 Assay for human TAL Basal Promoter (AID 2282966); settings: HepG2 Attagene cis-factorial TAL promoter reporter; actives raise or lower the signal;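 note: background control endpoint measuring basal TAL promoter reporter mRNA not a specific factor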
How it was run: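 After 24 hours of chemical exposure, transfected HepG2 cells yielded RNA that was converted to 6-FAM-labelled, HpaI-digested reporter fragments for capillary electrophoresis. Values derive from bidirectional fitting against DMSO controls.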

[10] = ATG_TGFb_CIS: Attagene CIS-FACTORIAL HepG2 Assay for human Transforming Growth Factor (TGF) (AID 2282967); settings: HepG2 Attagene CIS TGFb reporter, mRNA transcription; actives raise or lower the signal
How it was run: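 Endogenous TGFB1-linked transcription factor activity read as reporter mRNA via RT-PCR and capillary electrophoresis, 24 h after dosing transiently transfected HepG2 cells. Gain or loss of signal fitted relative to DMSO.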

[11] = ATG_VDRE_CIS: Attagene CIS-FACTORIAL HepG2 Assay for human Vitamin D Receptor Element (VDRE) (AID 2282968); settings: HepG2 VDRE cis-reporter transcription, actives raise or lower the signal
How it was run: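 Steps: transfect HepG2 with multiple reporter transcription units; dose chemicals 24 h; isolate RNA; RT-PCR; label with 6-FAM primer extension; HpaI digest; capillary electrophoresis. Curves fitted both directions against DMSO.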

[12] = biological target: X-box-binding protein 1 (Homo sapiens) (UniProt P17861); experiment: ATG_Xbp1_CIS: Attagene CIS-FACTORIAL HepG2 Assay for human X-box Binding Protein 1 (XBP1) (AID 2282972); settings: HepG2 XBP1 cis-element reporter, Attagene multiplex; actives raise or lower the signal
How it was run: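 Human hepatoma HepG2, cis-element reporter system, 24 h treatment; mRNA quantified by RT-PCR/CE fluorescence; fit relative to DMSO.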

[13] = biological target: Transcriptional activator Myb (Homo sapiens) (UniProt P10242); experiment: ATG_Myb_CIS: Attagene CIS-FACTORIAL HepG2 Assay for human Myeloblastosis (Myb) Proto-Oncogene Transcription Factor (AID 2282986); settings: HepG2 Attagene CIS-FACTORIAL Myb reporter transcription; actives raise or lower the signal
How it was run: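 Fluorescence signals from capillary electrophoresis of RT-PCR-amplified reporter cDNA give the read-out. Cells: HepG2 transfected with multiple cis-regulated reporter units. Exposure lasts 24 hours; DMSO defines baseline for gain or loss of signal.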

[14] = biological target: Nuclear respiratory factor 1 (Homo sapiens) (UniProt Q16656); experiment: ATG_NRF1_CIS: Attagene CIS-FACTORIAL HepG2 Assay for human Nuclear Respiratory Factor 1 (NRF1) Orphan Gene (AID 2282987); settings: HepG2 NRF1 cis-element reporter, Attagene multiplex; actives raise or lower the signal
How it was run: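 Transcriptional reporter readout, one component of a 52-endpoint multiplexed HepG2 panel. Exposure 24 h; mRNA detected via RT-PCR and fluorescent capillary electrophoresis; fitting in both directions against DMSO.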

[15] = biological target: Myc proto-oncogene protein (Homo sapiens) (UniProt P01106); experiment: ATG_Myc_CIS: Attagene CIS-FACTORIAL HepG2 Assay for human Myelocytomatosis (Myc) Proto-Oncogene Transcription Factor (AID 2282990); settings: HepG2, Attagene cis-reporter transcription factor activity; actives raise or lower the signal
How it was run: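 DMSO-normalised, bidirectionally fitted reporter mRNA signal. HepG2 cells transfected with cis reporter constructs, treated 24 h; transcripts detected by RT-PCR, 6-FAM primer extension and CE.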

[16] = ATG_NRF2_ARE_CIS: Attagene CIS-FACTORIAL HepG2 Assay for human Nuclear Factor Erythroid 2 Related Factor 2 (NFR2) response to Antioxidant Response Elements (ARE) (AID 2282992); settings: HepG2 Attagene ARE/NRF2 reporter, transcription factor activity; actives raise or lower the signal;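 for AC50: reporter mRNA level measured by RT-PCR and capillary electrophoresis fluorescence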
How it was run: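 Fluorescence intensity of reporter-specific cDNA fragments, separated by capillary electrophoresis, reflects mRNA induction in transfected HepG2 cells at 24 h. Activity is fitted bidirectionally, DMSO serving as baseline.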

[17] = ATG_Oct_MLP_CIS: Attagene CIS-FACTORIAL HepG2 Assay for human Octamer-Binding Transcription Factor (Oct) (AID 2282993); settings: HepG2 Attagene cis-factorial Oct reporter, mRNA; actives raise or lower the signal
How it was run: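 Readout is reporter transcript level from RT-PCR with fluorescent primer extension and capillary electrophoresis, fitted in both directions against DMSO. Transfected HepG2 reporter units report endogenous factor activity after 24 h dosing.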

[18] = biological target: Cellular tumor antigen p53 (Homo sapiens) (UniProt P04637); experiment: ATG_p53_CIS: Attagene CIS-FACTORIAL HepG2 Assay for human p53 Transcription Factor (AID 2282994); settings: HepG2 p53 cis-element reporter, Attagene mRNA; actives raise or lower the signal
How it was run: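 Transiently transfected HepG2 (multiple cis reporter transcription units); exposure 24 h; reporter RNA via RT-PCR, 6-FAM extension, 2 h HpaI digest at 37 C, CE detection; DMSO baseline.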

[19] = biological target: Nuclear receptor subfamily 1 group I member 2 (Homo sapiens) (UniProt O75469); experiment: ATG_PXR_TRANS: Attagene TRANS-FACTORIAL HepG2 Assay for human Pregnane X Receptor (PXR) (AID 2283008; active = hit-call score of the fitted dose curve at least 0.9, where 1 is the maximum)
How it was run: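 Transient HepG2 transfectants carrying multiplexed reporter transcription units; PXR activity read through a Gal4 chimera. 24 h exposure. RT-PCR/CE fluorescence; upward curve fit referenced to DMSO.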

[20] = ATG_XTT_Cytotoxicity: Cytotoxicity Assessment in the Attagene TRANS-FACTORIAL HepG2 Assay (AID 2283584; active = hit-call score of the fitted dose curve at least 0.9, where 1 is the maximum)
How it was run: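 Cells: human HepG2, transiently transfected with MRTU reporter constructs. Exposure 24 h. Readout: XTT, cell number. Baseline/neg ctrl DMSO; loss-of-signal scored.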

Measured: AC50

Chain of Hepatocyte nuclear factor 3-beta (Homo sapiens) (Q9Y261 whole entry, looked up): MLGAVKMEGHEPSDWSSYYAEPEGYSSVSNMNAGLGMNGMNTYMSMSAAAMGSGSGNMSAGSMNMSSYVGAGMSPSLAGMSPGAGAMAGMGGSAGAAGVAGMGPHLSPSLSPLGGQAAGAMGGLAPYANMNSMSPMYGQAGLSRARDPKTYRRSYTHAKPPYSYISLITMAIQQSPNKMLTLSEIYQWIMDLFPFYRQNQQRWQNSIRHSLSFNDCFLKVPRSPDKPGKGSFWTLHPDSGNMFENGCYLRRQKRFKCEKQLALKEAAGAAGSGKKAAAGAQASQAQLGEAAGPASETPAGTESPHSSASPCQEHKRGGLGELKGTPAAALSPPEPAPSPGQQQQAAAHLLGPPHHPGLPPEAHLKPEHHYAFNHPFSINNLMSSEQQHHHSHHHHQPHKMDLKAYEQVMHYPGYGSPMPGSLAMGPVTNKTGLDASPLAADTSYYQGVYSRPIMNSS
Chain of Hypoxia-inducible factor 1-alpha (Homo sapiens) (Q16665 whole entry, looked up): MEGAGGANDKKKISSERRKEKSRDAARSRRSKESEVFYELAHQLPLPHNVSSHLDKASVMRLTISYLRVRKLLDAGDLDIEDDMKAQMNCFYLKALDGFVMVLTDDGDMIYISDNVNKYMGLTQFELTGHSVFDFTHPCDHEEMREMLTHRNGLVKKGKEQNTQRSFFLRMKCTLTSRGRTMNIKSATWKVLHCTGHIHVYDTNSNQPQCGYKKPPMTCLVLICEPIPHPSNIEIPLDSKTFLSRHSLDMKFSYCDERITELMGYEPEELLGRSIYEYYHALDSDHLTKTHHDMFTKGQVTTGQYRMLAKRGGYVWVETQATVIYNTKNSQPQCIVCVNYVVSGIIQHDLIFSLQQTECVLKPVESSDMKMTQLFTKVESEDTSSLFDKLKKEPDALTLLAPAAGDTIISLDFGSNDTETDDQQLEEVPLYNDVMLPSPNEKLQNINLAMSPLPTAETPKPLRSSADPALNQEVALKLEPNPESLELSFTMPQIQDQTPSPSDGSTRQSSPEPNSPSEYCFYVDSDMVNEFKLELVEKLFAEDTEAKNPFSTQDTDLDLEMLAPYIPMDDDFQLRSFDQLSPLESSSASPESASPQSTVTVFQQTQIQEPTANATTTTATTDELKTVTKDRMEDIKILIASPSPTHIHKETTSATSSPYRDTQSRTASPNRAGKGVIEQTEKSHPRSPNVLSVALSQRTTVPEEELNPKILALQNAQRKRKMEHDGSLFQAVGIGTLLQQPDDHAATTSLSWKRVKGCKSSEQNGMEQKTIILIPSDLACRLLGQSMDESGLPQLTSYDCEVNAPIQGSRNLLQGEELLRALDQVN
Chain of Heat shock factor protein 1 (Homo sapiens) (Q00613 whole entry, looked up): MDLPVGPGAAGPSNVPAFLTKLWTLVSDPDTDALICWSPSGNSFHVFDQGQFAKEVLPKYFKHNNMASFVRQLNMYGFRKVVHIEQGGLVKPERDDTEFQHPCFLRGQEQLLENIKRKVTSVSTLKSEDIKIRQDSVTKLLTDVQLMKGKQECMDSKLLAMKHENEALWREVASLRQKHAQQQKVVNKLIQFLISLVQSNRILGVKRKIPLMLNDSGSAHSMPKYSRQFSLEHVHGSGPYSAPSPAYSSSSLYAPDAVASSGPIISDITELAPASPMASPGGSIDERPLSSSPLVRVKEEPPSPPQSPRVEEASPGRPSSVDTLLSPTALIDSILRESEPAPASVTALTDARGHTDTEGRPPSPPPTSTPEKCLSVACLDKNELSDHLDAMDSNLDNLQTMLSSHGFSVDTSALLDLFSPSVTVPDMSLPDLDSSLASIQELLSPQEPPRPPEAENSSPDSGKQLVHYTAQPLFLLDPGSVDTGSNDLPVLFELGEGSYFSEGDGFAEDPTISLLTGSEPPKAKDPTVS
Chain of Cellular tumor antigen p53 (Homo sapiens) (P04637 whole entry, looked up): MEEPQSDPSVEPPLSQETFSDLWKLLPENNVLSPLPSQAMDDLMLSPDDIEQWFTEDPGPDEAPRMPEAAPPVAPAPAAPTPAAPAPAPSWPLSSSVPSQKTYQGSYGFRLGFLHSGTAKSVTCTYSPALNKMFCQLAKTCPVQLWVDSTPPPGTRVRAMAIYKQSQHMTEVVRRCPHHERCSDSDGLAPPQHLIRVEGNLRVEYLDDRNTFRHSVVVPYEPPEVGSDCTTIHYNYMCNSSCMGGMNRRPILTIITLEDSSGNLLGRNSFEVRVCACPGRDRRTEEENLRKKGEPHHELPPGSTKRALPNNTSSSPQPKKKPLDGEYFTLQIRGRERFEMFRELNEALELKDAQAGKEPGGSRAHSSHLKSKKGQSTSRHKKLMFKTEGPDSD
Chain of Transcriptional activator Myb (Homo sapiens) (P10242 whole entry, looked up): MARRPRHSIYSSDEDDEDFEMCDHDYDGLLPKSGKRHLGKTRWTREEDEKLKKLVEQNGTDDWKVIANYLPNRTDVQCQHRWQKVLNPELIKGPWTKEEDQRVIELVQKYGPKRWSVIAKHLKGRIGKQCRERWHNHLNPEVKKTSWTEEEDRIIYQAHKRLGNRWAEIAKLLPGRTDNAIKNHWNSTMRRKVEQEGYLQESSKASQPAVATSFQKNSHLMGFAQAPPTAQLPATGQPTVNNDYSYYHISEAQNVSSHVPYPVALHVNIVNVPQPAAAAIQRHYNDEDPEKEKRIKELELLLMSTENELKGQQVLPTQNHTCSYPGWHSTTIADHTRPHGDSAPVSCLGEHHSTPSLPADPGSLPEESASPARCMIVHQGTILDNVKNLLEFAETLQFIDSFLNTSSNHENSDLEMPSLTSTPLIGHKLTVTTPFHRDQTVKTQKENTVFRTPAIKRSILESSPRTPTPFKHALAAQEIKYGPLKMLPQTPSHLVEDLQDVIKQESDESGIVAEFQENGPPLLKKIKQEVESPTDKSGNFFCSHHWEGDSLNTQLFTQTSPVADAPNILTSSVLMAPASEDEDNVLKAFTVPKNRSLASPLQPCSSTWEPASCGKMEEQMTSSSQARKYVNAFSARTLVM
Chain of Myc proto-oncogene protein (Homo sapiens) (P01106 whole entry, looked up): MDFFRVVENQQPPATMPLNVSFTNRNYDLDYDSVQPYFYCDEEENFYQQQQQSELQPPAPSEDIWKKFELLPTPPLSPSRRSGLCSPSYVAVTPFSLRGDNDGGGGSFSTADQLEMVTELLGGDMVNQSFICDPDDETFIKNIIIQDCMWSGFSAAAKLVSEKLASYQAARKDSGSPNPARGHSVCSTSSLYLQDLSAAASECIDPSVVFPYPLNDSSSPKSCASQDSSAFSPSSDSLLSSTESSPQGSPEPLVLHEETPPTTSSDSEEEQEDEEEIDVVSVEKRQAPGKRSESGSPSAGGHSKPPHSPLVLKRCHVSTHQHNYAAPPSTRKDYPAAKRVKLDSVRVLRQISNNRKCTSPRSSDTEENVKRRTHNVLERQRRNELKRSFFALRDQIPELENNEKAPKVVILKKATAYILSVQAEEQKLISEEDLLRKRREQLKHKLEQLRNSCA
Chain of Signal transducer and activator of transcription 3 (Homo sapiens) (P40763 whole entry, looked up): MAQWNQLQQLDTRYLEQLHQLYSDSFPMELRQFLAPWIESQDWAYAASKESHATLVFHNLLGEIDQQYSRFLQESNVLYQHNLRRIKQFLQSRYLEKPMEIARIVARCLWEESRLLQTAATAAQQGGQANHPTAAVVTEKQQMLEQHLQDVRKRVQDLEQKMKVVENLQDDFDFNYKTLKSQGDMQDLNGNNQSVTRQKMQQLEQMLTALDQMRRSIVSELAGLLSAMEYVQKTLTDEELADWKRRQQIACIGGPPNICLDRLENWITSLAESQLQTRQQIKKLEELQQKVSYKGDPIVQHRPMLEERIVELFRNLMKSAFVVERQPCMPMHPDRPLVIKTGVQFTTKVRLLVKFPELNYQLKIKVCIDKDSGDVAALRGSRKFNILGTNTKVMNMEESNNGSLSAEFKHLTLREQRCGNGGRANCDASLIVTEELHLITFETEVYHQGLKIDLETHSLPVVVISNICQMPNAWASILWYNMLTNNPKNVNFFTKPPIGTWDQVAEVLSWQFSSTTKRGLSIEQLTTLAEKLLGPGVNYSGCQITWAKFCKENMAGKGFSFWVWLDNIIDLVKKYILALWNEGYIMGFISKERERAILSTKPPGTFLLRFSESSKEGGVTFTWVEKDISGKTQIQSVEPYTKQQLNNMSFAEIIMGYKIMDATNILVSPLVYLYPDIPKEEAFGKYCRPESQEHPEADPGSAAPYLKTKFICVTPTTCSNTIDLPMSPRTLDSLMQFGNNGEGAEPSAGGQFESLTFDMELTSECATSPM
Chain of Nuclear receptor subfamily 1 group I member 2 (Homo sapiens) (O75469 whole entry, looked up, the tested form may be a part): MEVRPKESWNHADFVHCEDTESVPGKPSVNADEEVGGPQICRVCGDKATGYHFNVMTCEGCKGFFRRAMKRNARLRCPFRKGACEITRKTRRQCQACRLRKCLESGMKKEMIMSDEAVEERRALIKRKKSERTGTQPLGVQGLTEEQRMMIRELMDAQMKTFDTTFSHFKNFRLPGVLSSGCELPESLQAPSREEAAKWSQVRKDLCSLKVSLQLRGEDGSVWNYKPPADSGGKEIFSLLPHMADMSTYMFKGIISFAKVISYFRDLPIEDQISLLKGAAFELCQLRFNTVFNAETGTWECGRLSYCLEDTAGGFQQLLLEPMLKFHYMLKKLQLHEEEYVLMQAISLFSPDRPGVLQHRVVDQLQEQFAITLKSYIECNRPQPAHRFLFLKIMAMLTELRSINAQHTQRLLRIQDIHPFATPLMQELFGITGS
Chain of X-box-binding protein 1 (Homo sapiens) (P17861 whole entry, looked up): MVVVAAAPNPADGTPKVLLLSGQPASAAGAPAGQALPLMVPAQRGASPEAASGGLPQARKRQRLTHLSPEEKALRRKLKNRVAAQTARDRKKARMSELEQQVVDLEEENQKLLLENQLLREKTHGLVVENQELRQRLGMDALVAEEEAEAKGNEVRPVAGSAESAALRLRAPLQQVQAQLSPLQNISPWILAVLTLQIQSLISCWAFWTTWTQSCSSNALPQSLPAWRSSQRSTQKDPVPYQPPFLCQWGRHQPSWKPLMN

CC/C=C/CCO
inactive: all assays above

NCc1ccccc1
not listed: [17] | [19]
inactive: all other assays above

O=C(O)c1nc(Cl)c(Cl)c(Cl)c1Cl
active: [16] 15.3 µM
not listed: [18] | [20]
inactive: all other assays above

O=[N+]([O-])c1ccccc1C(F)(F)F
active: [4] 48.9 µM
inactive: all other assays above

O=C1CCCCCCCCCCCCCC1
active: [1] 49.4 µM | [2] 44.6 µM | [5] 62.1 µM | [15] 23.6 µM | [16] 32.6 µM | [19] 26.6 µM
inactive: all other assays above

c1cc[c]([Bi]([c]2ccccc2)[c]2ccccc2)cc1
active: [1] 5.72 µM | [2] 58.1 µM | [10] 40.4 µM | [16] 48.9 µM | [19] 2.73 µM
not listed: [17] | [18]
inactive: all other assays above

CC[N+](CC)(CC(=O)Nc1c(C)cccc1C)Cc1ccccc1 (tested in a mixture with another compound)
not listed: [5] | [11] | [18]
inactive: all other assays above

C=C1CC[C@H]2C[C@@H]1C2(C)C
active: [16] 21.9 µM | [19] 10.4 µM
not listed: [2] | [18]
inactive: all other assays above

O=[N+]([O-])c1ccc2nc[nH]c2c1
not listed: [11] | [18] | [19]
inactive: all other assays above

CC(C)CC(=O)O
not listed: [2] | [19]
inactive: all other assays above

CCCCCCCCCC/C=C/C1CC(=O)OC1=O (stereo unspecified)
active: [10] 100 µM | [16] 79.8 µM
not listed: [19]
inactive: all other assays above

CCC(C)(CCC(C)C)C(=O)O (stereo unspecified)
not listed: [5] | [18]
inactive: all other assays above

CNC[C@H](O)[C@@H](O)[C@H](O)[C@H](O)CO
not listed: [4] | [17] | [19]
inactive: all other assays above

CCC(C)=NO
not listed: [19] | [20]
inactive: all other assays above
